Compounds with a hit are over-represented: about 7.4% of the library has one in this group of screens.
ELG1 genotoxic = inducers of genotoxicity in HEK293T ELG1-luciferase cells; HEK293T ELG1-luciferase reporter, luminescence, 16 h; Potency, µM (doses to about 46 µM), for the others: top-dose activity change, positive = activation, most hits filed as activators; 330,000 compounds, 1.3% hits; further: % of control where 0% means no effect; nearly all actives have a fitted effect of over 60% in size
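Genotoxicity was scored as increased ELG1-luciferase reporter signal, measured by ONE-Glo luminescence (30 min, room temperature). Compound or vehicle exposure of the HEK293T reporter cells lasted 16 hr at 37°C.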
NPC1 promoter act = activates the NPC1 promoter; Potency, µM (titrated, usually from 9.22 µM), for inactives: at the top dose activation, actives largely listed as activators; Huh7 NPC1 promoter luciferase reporter, 24 h; 320,000 compounds, 2.4% hits; further: % of control where 0% means no effect; nearly all actives have a fitted effect of over 60% in size
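NPC1 promoter–luciferase Huh7 cells; 24 h compound; luminescence.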
FLuc counter = inhibits or activates purified firefly luciferase, miR-21 counter-screen; P08659; purified FLuc, Km substrates, luminescence inhibition; Potency, µM (doses to about 57.5 µM), for the others: at the top dose activity change, negative = inhibition, actives largely listed as inhibitors; 360,000 compounds, 6.9% hits;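 further: plate controls were vehicle for no effect and reference inhibitor for full effect; nearly all actives have a fitted effect of over 55% in size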
Target sequence (P08659 whole entry, looked up): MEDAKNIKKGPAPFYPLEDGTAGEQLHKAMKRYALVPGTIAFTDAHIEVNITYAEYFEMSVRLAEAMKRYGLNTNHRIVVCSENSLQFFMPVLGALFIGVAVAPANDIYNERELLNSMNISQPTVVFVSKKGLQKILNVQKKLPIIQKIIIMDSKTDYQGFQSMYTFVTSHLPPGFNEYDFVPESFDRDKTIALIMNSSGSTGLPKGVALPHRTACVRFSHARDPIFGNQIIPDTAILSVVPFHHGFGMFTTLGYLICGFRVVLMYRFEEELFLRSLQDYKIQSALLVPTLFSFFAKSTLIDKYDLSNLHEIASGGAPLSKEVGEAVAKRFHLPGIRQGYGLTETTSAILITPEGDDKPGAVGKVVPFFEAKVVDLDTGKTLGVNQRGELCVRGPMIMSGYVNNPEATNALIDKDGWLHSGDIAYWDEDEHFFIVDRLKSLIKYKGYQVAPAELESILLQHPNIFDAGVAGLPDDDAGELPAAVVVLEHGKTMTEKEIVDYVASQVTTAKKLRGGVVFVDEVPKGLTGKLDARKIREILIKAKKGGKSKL
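Biochemical qHTS of compounds, final roughly 60 µM downward over six points, against 10 nM purified firefly luciferase using Km concentrations of substrates (10 uM D-luciferin, 10 uM ATP) in Tris acetate pH 7.5 buffer; luminescence output.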
SMN2 splice up = SMN2 splice variant enhancement; HEK293 SMN2-luciferase splicing reporter, luminescence, 30-36 h; Potency, µM (doses to about 46.1 µM), inactives show top-dose activity change, positive = activation, usual class: activators; 210,000 compounds, 2.8% hits; further: % of control where 0% means no effect; nearly all actives have a fitted effect of over 55% in size
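HEK293 cells carry an SMN2 […]–luciferase reporter in which exon 7 inclusion puts luciferase in frame. Cells were plated 10-12 h before compound addition, then incubated 30-36 h at 37C. ONE-Glo luminescence was read; sodium butyrate at 4.5 mM final served as control.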
Rab9 promoter act = activates the Rab9 promoter; Huh7 Rab9 promoter-luciferase reporter, luminescence, 24 h; AID 485297; 320,000 compounds, 2.8% hits; Potency, µM (highest dose often 9.22 µM), for inactives: at the highest dose activation, negative = inhibition, hits mostly activators; further: % of control where 0% means no effect; nearly all actives have a fitted effect of over 60% in size
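Rab9 promoter-driven luciferase in stably transfected Huh7 cells; 1500 cells/well rested 2 h, exposed to compound in DMSO for 24 h at 37 °C, 5% CO2. Luminescence read 10 min after adding luciferase reagent at ambient temperature.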
An asterisk follows results filed as active; [ ] = dose if it differs, or a comment. The call rests on the fitted dose curve; in most records, active means well fitted curve in the direction sought with a large enough effect; inconclusive means small, poorly fitted or top-dose-only effect, or another doubt; inactive means no such curve, though single readings can be large; an effect the other way counts as inactive or inconclusive. Potency means the concentration at half of the fitted maximal effect.

`O=C(N/N=C/c1ccc(N2CCOCC2)cc1)c1ccccn1` gave ELG1 genotoxic inconclusive, NPC1 promoter act 2.51µM*, FLuc counter 6.75µM* and Rab9 promoter act 2.24µM*.
For COc1ccc(C(=O)/C=C/Nc2ccc(C)cn2)cc1OC the results were ELG1 genotoxic inconclusive, NPC1 promoter act 2.24µM*, FLuc counter 8.49µM*, SMN2 splice up 11.2µM* and Rab9 promoter act 1.58µM*.
Screening COc1ccccc1C(=O)Nc1ccc(N2CCCCC2)cc1 returned ELG1 genotoxic 2.91µM*, NPC1 promoter act inconclusive, FLuc counter 2.69µM*, SMN2 splice up 17.8µM* and Rab9 promoter act 3.98µM*.
`Cc1[nH]nc(SCC(=O)NCc2ccc(Cl)cc2)c1[N+](=O)[O-]` gave ELG1 genotoxic 0.5%, NPC1 promoter act 1.2%, FLuc counter 6.4%, SMN2 splice up -1.5%[1.84 µM] and Rab9 promoter act -3.1%.
Screening COc1cccc(C(=O)N/N=C/C(Br)=C/c2ccccc2)c1 returned ELG1 genotoxic 17.7%, NPC1 promoter act 1.2%, FLuc counter 10.7µM*, SMN2 splice up 22.7% and Rab9 promoter act 13.3%.
`CCN(c1ccccc1)S(=O)(=O)c1cc2c3c(c1)CCN3C(=O)CC2` gave ELG1 genotoxic 0.8%, NPC1 promoter act -2.0%, FLuc counter -17.0% and Rab9 promoter act -5.2%.
COc1ccc(NC(=O)c2ccc3ncsc3c2)cc1 was read as ELG1 genotoxic inconclusive, NPC1 promoter act 3.16µM*, FLuc counter 8.49µM* and Rab9 promoter act 1.41µM*.
`C1CCC(C(C[C@@H]2CCCCN2)C2CCCCC2)CC1` gave SMN2 splice up -8.9%[20.6 µM].
Screening O=C(Nc1ccccc1Cl)C1CCN(c2nc3ccccc3nc2C(F)(F)F)CC1 returned FLuc counter -9.5%.
For CCCNc1c(NC(=O)c2ccc3c(c2)OCO3)c(=O)oc2ccccc12 the results were ELG1 genotoxic 3.5%, NPC1 promoter act -2.3%, FLuc counter 1.9% and Rab9 promoter act -2.4%.
For Cc1ccc(NC(=O)CN2C(=O)S/C(=C/c3ccc(-c4cc(C(=O)O)ccc4C)o3)C2=O)cc1C the results were ELG1 genotoxic 0.9%, NPC1 promoter act -0.6%, FLuc counter inconclusive, SMN2 splice up -10.8% and Rab9 promoter act -0.6%.
O=C(O)c1ccc(S(=O)(=O)N2CCCC2)cc1 was read as ELG1 genotoxic -5.3%, NPC1 promoter act -0.4%, FLuc counter -0.2% and Rab9 promoter act 3.9%.
Cc1ccc2oc(-c3cc(NC(=O)/C=C/c4ccco4)ccc3Cl)nc2c1 was read as FLuc counter inconclusive and SMN2 splice up -5.4%.
Cc1cc(C)c2nc(N3CCCC(C(=O)NC4CCCC4)C3)sc2c1 (stereo unspecified) was read as ELG1 genotoxic 7.0%[9.26 µM], NPC1 promoter act 29.7%, FLuc counter 9.53µM* and Rab9 promoter act inconclusive.
COc1cccc(OC)c1C(=O)Nc1ccc2c(c1)Cc1ccccc1-2 was read as ELG1 genotoxic 16.6%, NPC1 promoter act 25.2%, FLuc counter inconclusive and Rab9 promoter act inconclusive.
CC(C)COC(=O)/C(C#N)=C\c1ccc(-c2ccccc2Cl)o1 was read as FLuc counter inconclusive and SMN2 splice up -2.2%.
`O=c1[nH]c2ccccc2cc1-c1nnn(-c2ccc(F)cc2)n1` gave ELG1 genotoxic inconclusive, NPC1 promoter act 3.55µM*, FLuc counter 1.9µM* and Rab9 promoter act 2.51µM*.
Screening COc1ccc(Cl)cc1S(=O)(=O)Nc1cccc(-c2ccc(N3CCOCC3)nn2)c1 returned FLuc counter 19µM*.
`Cc1ccc(S(=O)(=O)c2cnc(SCC(=O)Nc3ccc4c(c3)OCCO4)[nH]c2=O)cc1C` gave FLuc counter 10.7µM* and SMN2 splice up -2.9%.
Screening O=C1CCSC2(C(=O)N(Cc3ccc(F)cc3)c3ccccc32)N1c1cccc(F)c1 (stereo unspecified) returned FLuc counter -3.7%.
`Cc1oc(S(=O)(=O)N2CCCC2)cc1C(=O)Nc1ccccc1` gave ELG1 genotoxic -6.4%, NPC1 promoter act -1.5%, FLuc counter -0.5% and Rab9 promoter act -10.3%.
Screening COc1cc(C=O)ccc1OCC(=O)Nc1cccc(S(=O)(=O)N(C)c2ccccc2)c1 returned ELG1 genotoxic 0.6%, NPC1 promoter act -2.4%, FLuc counter -18.3% and Rab9 promoter act -0.1%.
For COc1ccc(C)cc1S(=O)(=O)NC(C)C(=O)NC1CC1 (stereo unspecified) the results were ELG1 genotoxic 0.7%, NPC1 promoter act 1.5%, FLuc counter 3.5% and Rab9 promoter act 2.8%.
Cn1c(SCC(=O)Nc2ccc(N3CCOCC3)cc2)nnc1-c1ccco1 was read as ELG1 genotoxic 1.0%, NPC1 promoter act -3.5%, FLuc counter 16.9µM* and Rab9 promoter act 2.4%.
`O=C(O/N=C1/CCCc2occc21)c1ccc(F)cc1` gave ELG1 genotoxic -1.1%, NPC1 promoter act -5.3%, FLuc counter 1.9µM*, SMN2 splice up 0.3% and Rab9 promoter act 2.3%.
For S=C(NCCc1ccccc1)NCc1cccs1 the results were ELG1 genotoxic inconclusive, NPC1 promoter act inconclusive, FLuc counter inconclusive, SMN2 splice up 10µM* and Rab9 promoter act inconclusive.
`COc1ccc(CN(C(=O)c2cc3ccccc3oc2=O)C2CCS(=O)(=O)C2)cc1` (stereo unspecified) gave ELG1 genotoxic 7.1%, NPC1 promoter act -4.3%, FLuc counter -12.7%, SMN2 splice up -6.6% and Rab9 promoter act 2.7%.
`CCC(C)[C@H](NC(=O)NCc1ccc(S(N)(=O)=O)cc1)C(=O)O` (stereo partly specified) gave ELG1 genotoxic 0.7%, NPC1 promoter act -0.8%, FLuc counter -0.5% and Rab9 promoter act -7.2%.
`CCc1ccc(OCC(=O)NC(=S)Nc2cccc(CO)c2)c(Br)c1` gave ELG1 genotoxic inconclusive, NPC1 promoter act 1.78µM*, FLuc counter 6.01µM*, SMN2 splice up 12.6µM* and Rab9 promoter act 2.82µM*.
For CNC(=O)c1[nH]cnc1C(=O)Nc1ccc(OC)cc1 the results were ELG1 genotoxic 12.0%, NPC1 promoter act 14.3%, FLuc counter inconclusive and Rab9 promoter act 0.3%.
For CC(C)(C)n1cnc2cc(NC(=O)c3ccccc3)ccc21 the results were ELG1 genotoxic 5.17µM*, NPC1 promoter act 1.41µM*, FLuc counter 6.01µM* and Rab9 promoter act 1.41µM*.
For O=C1C(c2ccc(F)cc2)N(CCc2ccc(Cl)cc2)C(=O)CN1C1CCCCCC1 (stereo unspecified) the results were FLuc counter -1.7%.
`CCOc1ccc2nc(N3CCC(C(=O)Nc4ccccc4CC)CC3)sc2c1` gave FLuc counter -12.3% and SMN2 splice up 22.4%.
For CC(=O)Nc1ccc(NCc2cccs2)cc1 the results were ELG1 genotoxic 6.1%, NPC1 promoter act 12.3%, FLuc counter -11.9% and Rab9 promoter act 20.5%.
Screening CC(C)(C)NC(=O)c1ccccc1-c1nc(-c2ccccc2Cl)no1 returned ELG1 genotoxic 6.4%, NPC1 promoter act -1.9%, FLuc counter 12µM*, SMN2 splice up -8.4% and Rab9 promoter act -3.8%.
`COc1ccc(NC(=O)c2oc3ccccc3c2NC(=O)c2ccc3c(c2)OCO3)cc1` gave ELG1 genotoxic 1.5%, NPC1 promoter act 12.0%, FLuc counter 9.53µM*, SMN2 splice up 23.5% and Rab9 promoter act 16.3%.

Source: PubChem BioAssay
